From PubChem BioAssay

The compounds below were run against Calmodulin-1 (Homo sapiens) (UniProt P0DP23) (assay: CALM1 binders on microarrays, EGTA buffer, profiling panel, biochemical, small-molecule microarray, Cy5-labelled CALM1 (AID 1111;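 also: labelled calmodulin applied in Tris saline Tween buffer holding calcium plus EGTA and DTT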)). Conditions: Cy5-CALM1 binding fluorescence, higher = more signal.
`CCN1C(=O)[C@H]2[C@H]3[C@H](O)[C@H](O)CC(=NOC[C@@H](C)[C@H](OCc4ccccc4)C(C)C)[C@@H]3CC[C@H]2C1=O` showed a composite z-score of 0.809. `CCOC(=O)NN=C1C[C@@H](O)[C@@H](O)[C@@H]2[C@@H]3C(=O)N(C4CCCCC4)C(=O)[C@@H]3CC[C@@H]12` gave a composite z-score of -0.29. Compound `CCc1cc2c(nc1CC)CCN(CCC(C)=NOC[C@@H](O)[C@H]1O[C@@H]3OC(C)(C)O[C@@H]3[C@H]1O)C2` has a composite z-score of 1.68. Work on `CC(C)NC(=O)[C@@H]1c2ccccc2C(=O)N(CC23CC4CC(CC(C4)C2)C3)[C@H]1c1ccc(CO)cc1` yielded a composite z-score of 0.324. Work on `CN1C(=O)C2C=CC(C(O)C(c3ccccc3)c3ccccc3)N(NC(=O)OC(C)(C)C)C2C1=O` (stereo not given) yielded a composite z-score of 2.75. Compound `CC(C)(C)OC(=O)CC[C@]1(C(N)=O)COC(c2ccc(OCCCO)cc2)=N1` has a composite z-score of 2.68. In the case of `C/C=C\[C@@H](NCc1ccccc1Br)[C@@H](O)Cc1ccccc1`, the composite z-score is reported as -0.64. `CCOC(=O)C1=CC[C@H]2C(=O)N(CC)C(=O)[C@@H]12` showed a composite z-score of -0.322. With `COC(=O)C1(C)C=C2C(=C(c3ccccc3)C(=O)C2C)CN1` (stereo not given) the composite z-score was 0.29. For `CO[C@@H]1COC(=O)CC=C[C@@H](C)[C@@H]2C=C[C@H](O)[C@@H](COC(=O)CCC[C@H]1C)O2`, the composite z-score was -0.859. For `CCOC(=O)[C@H](Cc1ccccc1)NC(=O)CCC1CC(OC(=O)NCc2ccc3c(c2)OCO3)CC2(CCCC(COC(=O)NCC(c3ccccc3)c3ccccc3)O2)O1` (stereo not given in full), the composite z-score was -0.198. `CN1C(=O)C2C(C1=O)C1C=C(CCCO)C2C(c2ccc(CN3CCCC3)cc2)N1C` (stereo not given) showed a composite z-score of -0.573. `[N-]=[N+]=NCc1ccccc1[C@@H]1OC(c2ccc(OCCCO)cc2)=N[C@]1(Cc1ccccc1)C(=O)N1CCOCC1` was tested, and the composite z-score was 1.93. In the case of `CO[C@@H]1COC(=O)CCC[C@@H](C)[C@H](OC)COC(=O)CCC[C@H]1C`, the composite z-score is reported as -0.454. In the case of `C=COC[C@H]1CN2[C@@H](CC[C@@H](C)[C@@H]2c2ccc(Br)cc2)C(=O)O1`, the composite z-score is reported as 0.537. `CC(C)=CCCC(C)=CCON=C1[C@H]2CCn3c(=O)n(Cc4cc5c(cc4Cl)OCO5)c(=O)n3[C@H]2[C@H](O)[C@@H]2O[C@H]12` showed a composite z-score of -0.175. `C=CCOC(=O)[C@H]1[C@@H]2C(=O)O[C@@H](c3ccccc3)[C@@H](c3ccccc3)N2[C@@H](c2ccc(OCCOC(=O)[C@H]3C[C@H]4C(=O)N5CCC[C@H]5C(=O)N4[C@H]3c3cccc(OCCO)c3)cc2)[C@]12C(=O)Nc1ccc(I)cc12` showed a composite z-score of 2. With `COc1ccc(-c2ccc3c(n2)CCCN3CC(O)CN2CCCc3nc(C)c(C)cc32)cc1` (stereo not given) the composite z-score was 0.0025. Compound `COC(=O)[C@@]1(Cc2ccccc2)[C@H]2c3cc(C(=O)N4CCCC4)n(Cc4ccccn4)c3C[C@H]2CN1C(=O)c1ccccc1` has a composite z-score of 1.45. `CC(C)NC(=O)[C@@]1(C)c2ccccc2C(=O)N(Cc2cc(F)cc(C(F)(F)F)c2)[C@H]1c1ccc(CO)cc1` showed a composite z-score of 0.304. In the case of `CO[C@H]1COC(=O)[C@H](C)COC(=O)CC=C[C@@H](C)[C@H](OC)COC(=O)CC=C[C@@H]1C`, the composite z-score is reported as -0.556. For `CC(=O)OC[C@H]1O[C@H](CCON=C(C)CCC(=O)OC[C@H]2O[C@H](C#Cc3ccccc3)C=C[C@@H]2Oc2ccc(C)cc2)C=C[C@@H]1OC(C)=O`, the composite z-score was -0.367. For `CN(C)C(=O)[C@@]1(Cc2ccccc2)N=C(c2ccc(OCCCO)cc2)O[C@H]1c1ccccc1CN=[N+]=[N-]`, the composite z-score was 2.47. With `C=CCC(OC(C)=O)[C@@H]1[C@@H](N(Cc2cc3ccccc3o2)C(=O)Cc2ccc(F)cc2)c2cc(OCCCO)ccc2N1C(=O)Cc1ccc(OC)cc1` (stereo not given in full) the composite z-score was -0.481. Compound `COc1ccc(O[C@H]2C=C[C@@H](c3ccccc3)O[C@@H]2COC(=O)CCC(C)=NO[C@H](C)c2cn([C@@H]3COC[C@H]3O)nn2)cc1` has a composite z-score of -0.121. `O=C(NN=C1C[C@@H](O)[C@@H](O)[C@@H]2[C@@H]3C(=O)N(c4cccc(Oc5ccccc5)c4)C(=O)[C@@H]3CC[C@H]12)OCc1ccccc1` showed a composite z-score of 0.0088. `C=CCOC(=O)[C@H]1[C@@H]2C(=O)O[C@@H](c3ccccc3)[C@@H](c3ccccc3)N2[C@@H](c2ccc(OCCOC(=O)[C@H]3C[C@H]4C(=O)N[C@@H](Cc5ccccc5)C(=O)N4[C@H]3c3ccc(O)cc3)cc2)[C@]12C(=O)Nc1ccccc12` showed a composite z-score of 0.743. `COCCCNC(=O)[C@@]1(Sc2ccc(C)cc2)CC(=O)N(Cc2ccccc2)[C@@H]1c1ccc(CO)cc1I` gave a composite z-score of -1.11. `CCCCCN1CC=CC23O[C@@H]4C=CCOC(=O)[C@@H]4[C@H]2C(=O)N(C(CO)C(C)C)[C@@H]3C1=O` (stereo not given in full) gave a composite z-score of -0.385. For `CO[C@@H]1COC(=O)CC=C[C@@H](C)[C@@H]2C=C[C@@H](O)[C@@H](COC(=O)CC=C[C@H]1C)O2`, the composite z-score was -1.24. For `CO[C@@H]1COC(=O)[C@H](C)NC(=O)[C@@H](C)COC(=O)CCC[C@H]1C`, the composite z-score was -0.485. In the case of `COC(=O)[C@@]1(Cc2ccc(OC)cc2)[C@H]2c3cc(C(=O)N4CCCC4)n(Cc4cc(F)c(F)c(F)c4)c3C[C@H]2CN1C(=O)c1ccccc1`, the composite z-score is reported as 2.69. `CC(C)=NOCc1cccc(-c2cc(-c3ccccc3)no2)c1` gave a composite z-score of 0.0463. `CC(C)=NOCc1ccc(-c2cc(-c3ccccc3)no2)cc1` showed a composite z-score of -0.555. `Cn1cccc1C(O)C1C=CC2C(=O)NC(=O)C2N1Nc1ccccn1` (stereo not given) showed a composite z-score of -0.0487.
